Source: PubChem BioAssay (NCATS)
Results filed as inconclusive are left out. The source made the active and inactive calls. Calls come from the whole dose curve; as a rule, active = well fitted curve in the direction sought with a large enough effect; inconclusive = small, poorly fitted or top-dose-only effect, or another doubt; inactive = no such curve, though single readings can be large; an effect the other way counts as inactive or inconclusive.

What was measured:
[1] = P-glycoprotein substrates identified in KB-8-5-11 adenocarcinoma cell line, qHTS therapeutic library screen (AID 1346987); note: series mostly up to about 44 µM; % is set by controls: 0 for no effect and ±100 for the full control effect; nearly all actives have a fitted effect of over 65% in size
Procedure, shortened: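 Luminescence from CellTiter-Glo, read 5 min after addition, quantified survival of KB-8-5-11 (P-gp-overexpressing) cells exposed to compounds for 72 h. AC50 was derived from concentration-response curves.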

[2] = NS1 protein of Zika virus - qHTS assay to identify small molecule inhibitors in human HEK 293 cells (AID 1347053);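 note: series mostly up to about 46 µM; plate controls were infected untreated cells for no effect and uninfected cells for full effect; nearly all actives have a fitted effect of over 55% in size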
Procedure, shortened: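 Compound-treated (1 h pre-infection) HEK 293 cells infected with ZIKV MR766, MOI = 0.5; after 24 h at 37 C, NS1 read by TR-FRET; data normalized to uninfected and infected controls.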

[3] = qHTS of pediatric cancer cell lines to identify multiple opportunities for drug repurposing: Primary screen for TC32 cells (AID 1347089); note: % is set by controls: 0 for no effect and ±100 for the full control effect; nearly all actives have a fitted effect of over 60% in size
Procedure, shortened: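 In the primary qHTS, MIPE compounds were tested at 11 concentrations (0.78 nM to 46 µM) and NPC compounds at 8 (0.59 nM to 46 µM) on TC32 cells for 48 h. CellTiter-Glo luminescence gave viability.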

[4] = qHTS of pediatric cancer cell lines to identify multiple opportunities for drug repurposing: Primary screen for DAOY cells (AID 1347090);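 note: series mostly up to about 46 µM; plate controls were DMSO for no effect and bortezomib for full effect; nearly all actives have a fitted effect of over 55% in size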
Procedure, shortened: (§1)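 Viability measured as metabolically active cells via CellTiter-Glo luminescence following 48 hours of compound exposure, 11-point dilutions in confirmatory testing. 500-1,000 cells/well plated 5 hours before dosing; controls were DMSO and 2.3 µM bortezomib.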

[5] = qHTS of pediatric cancer cell lines to identify multiple opportunities for drug repurposing: Primary screen for SJ-GBM2 cells (AID 1347091);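 note: plate controls were DMSO neutral control for no effect and bortezomib for full effect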
Procedure, shortened: as §1

[6] = qHTS of pediatric cancer cell lines to identify multiple opportunities for drug repurposing: Primary screen for A673 cells (AID 1347092); note: % is set by controls: 0 for no effect and ±100 for the full control effect; nearly all actives have a fitted effect of over 45% in size
Procedure, shortened: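 48 h compound exposure, A673, 500-1,000 cells/well, 37 degrees C/5% CO2. MIPE: 11-point, 0.78 nM-46 µM; NPC: 8-point, 0.59 nM-46 µM (final). Readout CellTiter-Glo luminescence after 15 min RT.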

[7] = qHTS of pediatric cancer cell lines to identify multiple opportunities for drug repurposing: Primary screen for SK-N-MC cells (AID 1347093);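 note: series mostly up to about 46 µM; plate controls were DMSO neutral control for no effect and bortezomib for full effect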
Procedure, shortened: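 Metabolically active cells were quantified by ATP-dependent luminescence (CellTiter-Glo, 15 min at room temperature) following 48 h treatment. Cells had been plated at 500-1,000 per well and settled for 5 h beforehand.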

[8] = qHTS of pediatric cancer cell lines to identify multiple opportunities for drug repurposing: Primary screen for BT-37 cells (AID 1347094);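 note: series mostly up to about 57 µM; plate controls were DMSO for no effect and bortezomib for full effect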
Procedure, shortened: (§2)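 Quantitative HTS format: each compound titrated (MIPE 11 points from 0.78 nM, NPC 8 points from 0.59 nM) onto cells plated 5 hours earlier. After 48 h at 37 degrees C, CellTiter-Glo luminescence was recorded.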

[9] = qHTS of pediatric cancer cell lines to identify multiple opportunities for drug repurposing: Primary screen for NB-EBc1 cells (AID 1347095);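 note: plate controls were DMSO neutral control for no effect and bortezomib for full effect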
Procedure, shortened: as §2

[10] = qHTS of pediatric cancer cell lines to identify multiple opportunities for drug repurposing: Primary screen for U-2 OS cells (AID 1347096);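 note: plate controls were DMSO wells for no effect and bortezomib positive control wells for full effect; nearly all actives have a fitted effect of over 50% in size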
Procedure, shortened: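 Viability after 48 h compound treatment at 37C, 500-1,000 cells/well, read as ATP luminescence with CellTiter-Glo. Primary screens used 11-point (MIPE, 0.78 nM-46 µM) or 8-point (NPC, 0.59 nM-46 µM) final concentrations; follow-up screens used 11-point dilutions.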

[11] = qHTS of pediatric cancer cell lines to identify multiple opportunities for drug repurposing: Primary screen for Saos-2 cells (AID 1347097); note: % is set by controls: 0 for no effect and ±100 for the full control effect; nearly all actives have a fitted effect of over 40% in size
Procedure, shortened: as §2

[12] = qHTS of pediatric cancer cell lines to identify multiple opportunities for drug repurposing: Primary screen for SK-N-SH cells (AID 1347098);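 note: DMSO served as neutral control and bortezomib at 2.3 µM as positive control; % is set by controls: 0 for no effect and ±100 for the full control effect; nearly all actives have a fitted effect of over 65% in size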
Procedure, shortened: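 Cells (500-1,000/well) rested 5 h, then received compounds for 48 h; metabolically active cells were measured by CellTiter-Glo luminescence. Final concentrations spanned up to 46 µM (MIPE, 11-point) or 0.59 nM-46 µM (NPC, 8-point) in primary screens, 11-point in follow-ups.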

Nc1ccc(S(=O)(=O)NCc2ccccc2)cc1
inactive: Potency [1] | Potency [2] | Potency [3] | Potency [4] | Potency [5] | Potency [6] | Potency [7] | Potency [8] | Potency [9] | Potency [10] | Potency [11] | Potency [12]

CC(O)Cn1cnc2c1c(=O)n(C)c(=O)n2C (stereo unspecified)
inactive: Potency [1] | Potency [2] | Potency [3] | Potency [4] | Potency [5] | Potency [6] | Potency [7] | Potency [8] | Potency [9] | Potency [10] | Potency [12]

COP(=O)(OC)OC(c1ccc(Cl)cc1)P(=O)(OC)OC (stereo unspecified)
inactive: Potency [1] | Potency [2] | Potency [3] | Potency [4] | Potency [5] | Potency [6] | Potency [7] | Potency [8] | Potency [9] | Potency [10] | Potency [12]

COc1cc(NS(=O)(=O)c2ccc(N)cc2)ncn1
inactive: Potency [1] | Potency [2] | Potency [3] | Potency [4] | Potency [5] | Potency [6] | Potency [7] | Potency [8] | Potency [9] | Potency [10] | Potency [12]

Cc1cccc(C)c1NC(=O)CN1CCCCCC1
inactive: Potency [1] | Potency [2] | Potency [3] | Potency [4] | Potency [5] | Potency [6] | Potency [7] | Potency [8] | Potency [9] | Potency [10] | Potency [11] | Potency [12]

CC(=O)NCCCCCC(=O)O
inactive: Potency [1] | Potency [2] | Potency [3] | Potency [4] | Potency [5] | Potency [6] | Potency [7] | Potency [8] | Potency [9] | Potency [10] | Potency [12]

CCN(CC)CCNC(=O)COc1ccc(OC)cc1
inactive: Potency [1] | Potency [2] | Potency [3] | Potency [4] | Potency [5] | Potency [6] | Potency [7] | Potency [8] | Potency [9] | Potency [10] | Potency [11] | Potency [12]

CCCCN1C[C@H](O)[C@@H](O)[C@H](O)[C@H]1CO
inactive: Potency [1] | Potency [2] | Potency [3] | Potency [4] | Potency [5] | Potency [6] | Potency [7] | Potency [8] | Potency [9] | Potency [10] | Potency [12]

CCOC(=O)[C@H](CCc1ccccc1)N[C@@H](C)C(=O)N1[C@H](C(=O)O)C[C@@H]2CCC[C@@H]21
inactive: Potency [1] | Potency [2] | Potency [3] | Potency [4] | Potency [5] | Potency [6] | Potency [8] | Potency [9] | Potency [10]

OC[C@H]1O[C@@H]2O[C@H]3[C@H](O)[C@@H](O)[C@@H](O[C@H]4[C@H](O)[C@@H](O)[C@@H](O[C@H]5[C@H](O)[C@@H](O)[C@@H](O[C@H]6[C@H](O)[C@@H](O)[C@@H](O[C@H]7[C@H](O)[C@@H](O)[C@@H](O[C@H]8[C@H](O)[C@@H](O)[C@@H](O[C@H]1[C@H](O)[C@H]2O)O[C@@H]8CO)O[C@@H]7CO)O[C@@H]6CO)O[C@@H]5CO)O[C@@H]4CO)O[C@@H]3CO
inactive: Potency [1] | Potency [2] | Potency [3] | Potency [4] | Potency [5] | Potency [6] | Potency [7] | Potency [8] | Potency [9] | Potency [10] | Potency [12]

CN(C)CCN1C(=O)c2ccccc2N(C)c2ccccc21
inactive: Potency [1] | Potency [2] | Potency [3] | Potency [4] | Potency [5] | Potency [6] | Potency [7] | Potency [8] | Potency [9] | Potency [10] | Potency [11] | Potency [12]

O=[N+]([O-])c1cccc(S(=O)(=O)NCCNS(=O)(=O)c2cccc([N+](=O)[O-])c2)c1
inactive: Potency [1] | Potency [2] | Potency [3] | Potency [4] | Potency [5] | Potency [6] | Potency [7] | Potency [8] | Potency [9] | Potency [10] | Potency [12]

O=C(O)c1ccc(S(=O)(=O)N(Cl)Cl)cc1
inactive: Potency [1] | Potency [2] | Potency [3] | Potency [4] | Potency [5] | Potency [6] | Potency [7] | Potency [8] | Potency [9] | Potency [10] | Potency [11] | Potency [12]

CCN[C@@H]1C[C@H](N)[C@@H](OC2OC(CN)=CCC2N)[C@H](O)[C@H]1O[C@H]1OC[C@](C)(O)[C@H](NC)[C@H]1O (stereo partly specified)
inactive: Potency [1] | activity change, negative = inhibition [2] -23.1% [at 0.593 µM] | activity change, negative = cytotoxic [3] 2.31% [at 0.594 µM] | activity change, negative = cytotoxic [4] 1.01% [at 0.597 µM] | activity change, negative = cytotoxic [5] 1.88% [at 0.597 µM] | activity change, negative = cytotoxic [6] -2.55% [at 0.597 µM] | activity change, negative = cytotoxic [7] -24.4% [at 0.597 µM] | activity change, negative = cytotoxic [8] 5.98% [at 0.745 µM] | activity change, negative = cytotoxic [9] -22.3% [at 0.597 µM] | activity change, negative = cytotoxic [10] 2.58% [at 0.597 µM] | activity change, negative = cytotoxic [12] -5.21% [at 0.741 µM]

O=S(=O)(O)c1ccc(O)cc1
inactive: Potency [1] | Potency [2] | Potency [3] | Potency [4] | Potency [5] | Potency [6] | Potency [7] | Potency [8] | Potency [9] | Potency [10] | Potency [11] | Potency [12]

NCc1ccccc1Sc1ccccc1CO
inactive: Potency [1] | Potency [2] | Potency [3] | Potency [4] | Potency [5] | Potency [6] | Potency [7] | Potency [8] | Potency [9] | Potency [10] | Potency [11] | Potency [12]

CCOc1ccccc1OCCN[C@H](C)Cc1ccc(OC)c(S(N)(=O)=O)c1
inactive: Potency [1] | Potency [2] | Potency [3] | Potency [4] | Potency [5] | Potency [6] | Potency [7] | Potency [8] | Potency [9] | Potency [10] | Potency [12]

CCCCNC(=O)NS(=O)(=O)c1ccc(N)cc1
inactive: Potency [1] | Potency [2] | Potency [3] | Potency [4] | Potency [5] | Potency [6] | Potency [7] | Potency [8] | Potency [9] | Potency [10] | Potency [12]

CC(=O)N[C@@H](CCC(=O)O)C(=O)O
inactive: Potency [1] | Potency [2] | Potency [3] | Potency [4] | Potency [5] | Potency [6] | Potency [7] | Potency [8] | Potency [9] | Potency [10] | Potency [12]

COc1ccc(/C=N/NC(=O)c2ccncc2)cc1OC
inactive: Potency [1] | Potency [2] | Potency [3] | Potency [4] | Potency [5] | Potency [6] | Potency [7] | Potency [8] | Potency [9] | Potency [10] | Potency [11] | Potency [12]
